Measured values from the supplement of paper PMC10037445.
Over roughly 2,900 compounds, “NF-kB SEAP reporter activity, fold change vs agonist alone” has its median near 0.99; the highest 2% begin near 2.6. Many of the other results were omitted from the sample, so the highest values are more common in it than they were.

How the values were obtained:
RAW-Dual [1] = test: NF-kB SEAP reporter activity, fold change vs agonist alone; higher = enhanced NF-kB activity; conditions: library stock concentration (final ~1000-fold dilution): 10 mM, cytotoxicity flag (confluency mask): not cytotoxic
Method in brief: (§1)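 Reporter activity is given as fold change relative to agonist-alone wells. To measure it, 50 nL of library stock was pin-tooled onto RAW-Dual macrophages (50,000 cells/well, DMEM, 384-well plates), a PRR agonist followed 1 h later, and cells stayed at 37 °C, 5% CO2. Twenty hours on, supernatant was assayed for IRF (QuantiLuc luminescence) and NF-κB (QuantiBlue, 620 nm absorbance), and wells under 70% of agonist-control IncuCyte confluency in both mask sets were marked cytotoxic.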

RAW-Dual [2] = test: NF-kB SEAP reporter activity, fold change vs agonist alone; cytotoxicity flag (confluency mask): not cytotoxic; higher = enhanced NF-kB activity
Method in brief: as §1

[3] = agonist: ODN 1826 (TLR9) 0.5 ug/mL
[4] = agonist: Pam2CSK4 (TLR2/6) 0.1 ug/mL
[5] = agonist: Pam3CSK4 (TLR2/1) 0.1 ug/mL

SMILES | NF-kB SEAP reporter activity (RAW-Dual [1]; agonist: Imiquimod (TLR7) […]) | NF-kB SEAP reporter activity (RAW-Dual [1]; agonist: MPLA (TLR4) […]) | NF-kB SEAP reporter activity (RAW-Dual [2]; agonist: LPS (TLR4) 0.1 ug/mL) | NF-kB SEAP reporter activity (RAW-Dual [2]; [3]) | NF-kB SEAP reporter activity (RAW-Dual [2]; [4]) | NF-kB SEAP reporter activity (RAW-Dual [2]; [5])
Cn1ncc(Cl)c1-c1cc(C(=O)NC(CN)Cc2ccc(F)c(F)c2)oc1Cl (stereo unspecified) | 1.61 | 1.61 |  |  |  | 
Cn1ncc(Cl)c1-c1cc(C(=O)NC(CN)Cc2ccc(F)c(F)c2)oc1Cl (stereo unspecified) (library stock concentration (final ~1000-fold dilution): 10 mM) |  |  | 1.03 | 2.35 | 1.07 | 1.44
CCOC(=O)C(CCc1ccccc1)NC(C)C(=O)N1Cc2ccccc2CC1C(=O)O.Cl (stereo unspecified) (library stock concentration (final ~1000-fold dilution): 10 mM) |  |  | 0.94 | 1.07 | 1.26 | 1.05
CCOC(=O)C(CCc1ccccc1)NC(C)C(=O)N1Cc2ccccc2CC1C(=O)O.Cl (stereo unspecified) | 1.02 | 1.03 |  |  |  | 
CC(NC(=O)c1c(N)nn2cccnc12)c1cc2cccc(C#Cc3cnn(C)c3)c2c(=O)n1-c1ccccc1 (stereo unspecified) (library stock concentration (final ~1000-fold dilution): 10 mM) |  |  | 2.34 | 1.3 | 0.628 | 0.931
CC(Nc1ncnc(N)c1C#N)c1cc2cccc(-c3ccc(=O)n(C)c3)c2c(=O)n1C(C)C (stereo unspecified) (library stock concentration (final ~1000-fold dilution): 10 mM) |  |  | 4.83 | 0.722 | 1.22 | 3.02
CC(Nc1ncnc2[nH]cnc12)c1cc2cccc(Cl)c2c(=O)n1-c1ccccc1 (stereo unspecified) (library stock concentration (final ~1000-fold dilution): 10 mM) |  |  | 0.744 | 0.653 | 0.665 | 0.549
CC(Nc1ncnc2[nH]cnc12)c1cc2cccc(Cl)c2c(=O)n1-c1ccccc1 (stereo unspecified) | 0.473 | 0.709 |  |  |  | 
CC(Nc1ncnc(N)c1C#N)c1cc2cccc(-c3ccc(=O)n(C)c3)c2c(=O)n1C(C)C (stereo unspecified) | 1.22 | 2.8 |  |  |  | 
CC(NC(=O)c1c(N)nn2cccnc12)c1cc2cccc(C#Cc3cnn(C)c3)c2c(=O)n1-c1ccccc1 (stereo unspecified) | 1.18 | 1.44 |  |  |  | 
Cc1cccc(C)c1OCC(=O)NC(Cc1ccccc1)C(O)CC(Cc1ccccc1)NC(=O)C(C(C)C)N1CCCNC1=O (stereo unspecified) | 1.63 | 2.06 |  |  |  | 
Cc1cccc(C)c1OCC(=O)NC(Cc1ccccc1)C(O)CC(Cc1ccccc1)NC(=O)C(C(C)C)N1CCCNC1=O (stereo unspecified) (library stock concentration (final ~1000-fold dilution): 10 mM) |  |  | 1.37 | 2.09 | 0.396 | 1.03
Cc1ccc(S(=O)(=O)O)cc1.NC(=O)c1cccc2cn(-c3ccc(C4CCCNC4)cc3)nc12 (stereo unspecified) (library stock concentration (final ~1000-fold dilution): 10 mM) |  |  | 1.04 | 0.181 | 1.41 | 1.1
Cc1ccc(S(=O)(=O)O)cc1.NC(=O)c1cccc2cn(-c3ccc(C4CCCNC4)cc3)nc12 (stereo unspecified) | 0.663 | 1.04 |  |  |  | 
Cc1nc2ccc(CN(C)c3ccc(C(=O)NC(CCC(=O)O)C(=O)O)s3)cc2c(=O)[nH]1 (stereo unspecified) | 1.78 | 1.45 |  |  |  | 
Cc1nc2ccc(CN(C)c3ccc(C(=O)NC(CCC(=O)O)C(=O)O)s3)cc2c(=O)[nH]1 (stereo unspecified) (library stock concentration (final ~1000-fold dilution): 10 mM) |  |  | 1.56 | 1.93 | 1.31 | 1.7

SMILES | NF-kB SEAP reporter activity (RAW-Dual [1]; agonist: Imiquimod (TLR7) […]) | NF-kB SEAP reporter activity (RAW-Dual [1]; agonist: MPLA (TLR4) […]) | NF-kB SEAP reporter activity (RAW-Dual [2]; agonist: LPS (TLR4) 0.1 ug/mL) | NF-kB SEAP reporter activity (RAW-Dual [2]; [3]) | NF-kB SEAP reporter activity (RAW-Dual [2]; [4]) | NF-kB SEAP reporter activity (RAW-Dual [2]; [5])
CNc1ccc([N+](=O)[O-])cc1-n1cnc(-c2ccc(C(F)(F)F)cc2)c1 | 1.24 | 2.01 |  |  |  | 
CNc1ccc([N+](=O)[O-])cc1-n1cnc(-c2ccc(C(F)(F)F)cc2)c1 (library stock concentration (final ~1000-fold dilution): 10 mM) |  |  | 4.5 | 1.91 | 0.926 | 1.08
O=C(Cc1ccccc1)Nc1nnc(NC2CCN(c3nnc(NC(=O)Cc4ccccc4)s3)CC2)s1 (library stock concentration (final ~1000-fold dilution): 10 mM) |  |  | 1.41 | 0.773 | 0.514 | 0.64
O=C(Cc1ccccc1)Nc1nnc(NC2CCN(c3nnc(NC(=O)Cc4ccccc4)s3)CC2)s1 | 0.998 | 1.26 |  |  |  | 
COc1ccc(C2CC(=O)c3c(O)cc(O)cc3O2)cc1O (stereo unspecified) (library stock concentration (final ~1000-fold dilution): 10 mM) |  |  | 1.12 | 1.2 | 1.26 | 1.33
COc1ccc(C2CC(=O)c3c(O)cc(O)cc3O2)cc1O (stereo unspecified) | 1.28 | 1.11 |  |  |  | 
O=C(O)CCN1C(=O)/C(=C2/C(=O)Nc3ccc(Cl)cc32)SC1=S | 0.954 | 1.18 |  |  |  | 
O=C(O)CCN1C(=O)/C(=C2/C(=O)Nc3ccc(Cl)cc32)SC1=S (library stock concentration (final ~1000-fold dilution): 10 mM) |  |  | 1.86 | 0.841 | 1.4 | 1.57
COc1cc(-c2oc3cc(O)cc(O)c3c(=O)c2OC2OC(CO)C(O)C(O)C2OC2OC(C)C(O)C(O)C2O)ccc1O (stereo unspecified) | 0.928 | 1.05 |  |  |  | 
COc1cc2c(OC3OC(CO)C4OC(C)(C)OC4C3O)c3c(c(-c4ccc5c(c4)OCO5)c2cc1OC)C(=O)OC3 (stereo unspecified) (library stock concentration (final ~1000-fold dilution): 10 mM) |  |  | 2.9 | 0.644 | 1.95 | 3.92
COc1cc(-c2oc3cc(O)cc(O)c3c(=O)c2OC2OC(CO)C(O)C(O)C2OC2OC(C)C(O)C(O)C2O)ccc1O (stereo unspecified) (library stock concentration (final ~1000-fold dilution): 10 mM) |  |  | 1.2 | 0.987 | 1.01 | 0.949
COc1cc2c(OC3OC(CO)C4OC(C)(C)OC4C3O)c3c(c(-c4ccc5c(c4)OCO5)c2cc1OC)C(=O)OC3 (stereo unspecified) | 0.364 | 2.28 |  |  |  | 
COc1cc(/C=C/CO)cc(OC)c1OC1OC(CO)C(O)C(O)C1O (stereo unspecified) (library stock concentration (final ~1000-fold dilution): 10 mM) |  |  | 1.08 | 1.01 | 1.11 | 1.15
COc1cc(/C=C/CO)cc(OC)c1OC1OC(CO)C(O)C(O)C1O (stereo unspecified) | 1.03 | 1.08 |  |  |  | 
CC(NC(CCc1ccccc1)C(=O)O)C(=O)N1CCCC1C(=O)O.O.O (stereo unspecified) | 0.942 | 1.12 |  |  |  | 
CC(NC(CCc1ccccc1)C(=O)O)C(=O)N1CCCC1C(=O)O.O.O (stereo unspecified) (library stock concentration (final ~1000-fold dilution): 10 mM) |  |  | 0.977 | 1.07 | 1.14 | 1.09
